Compounds without any hit were thinned out: in the full panel of roughly 83,000, 20% have a hit.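 Note: values are percent growth. 100 is the growth of untreated cells, values between 100 and 0 indicate rising inhibition; between -100 and 0 indicates cell death.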 Unmarked numbers belong to inactive results. The source made the active and inactive calls. Rule for the calls: active = growth percent below 10; inactive = the rest.
Each compound was assayed on SN12C renal (assay: NCI-60 one-dose screen, 48 h (100 = growth as untreated, 0 = no growth, -100 = all killed)). Details: 10 µM unless noted.

Row | SMILES | growth
1 | CN(C)c1ccc(C2Nc3ccccc3-n3cccc32)cc1 (stereo not drawn) | 89.5%
2 | Nc1nc2c(c3ncccc13)C(c1cccc(Br)c1)Cc1ncccc1-2 (stereo not drawn) | 34.4%
3 | O=[N+]([O-])c1cccc(-c2nc3sccn3c2-c2ccnc(NCCCNS(=O)(=O)c3ccc(F)cc3)n2)c1 | 10.6%
4 | COc1ccc(-n2c(C)nc3c(c(C)nn3-c3ccccc3)c2=O)cc1 | 42%
5 | COc1ccc(-n2cc(-c3ccccc3)c3c(SCC(=O)N/N=C/c4ccc([N+](=O)[O-])cc4)ncnc32)cc1 | 102%
6 | Nc1c(C(=O)Nc2ccccc2)sc2nc3c(cc12)CN(CCc1ccccc1)CC3 | 89.4%
7 | CCOC(=O)c1c2ncccc2n2c(=O)n(-c3ccc(Cl)cc3)nnc12 | 103%
8 | CCN(CC)CCCC(C)Nc1ccnc2c(OC)cccc12 (stereo not drawn) | 101%
9 | OC(c1cccc(C(F)(F)F)c1)c1cnccc1NC1CCCCCC1 (stereo not drawn) | 54.1%
10 | NC(=S)N/N=C/c1cc(-c2cccc(N)c2)ccn1 | 16.7%
11 | COc1ccc(CCN2CCCn3c2nc2ccccc2c3=O)cc1 | 45%
12 | O=C(/C=C\c1cccc([N+](=O)[O-])c1)c1ccccc1 | 97.2%
13 | CCOC(=O)C(Cc1cc(I)c(O)c(I)c1)NC(=O)c1ccccc1 (stereo not drawn) | 97.6%
14 | COc1cc(C#N)cc(OC)c1OCCN(CCOc1c(OC)cc(C#N)cc1OC)S(=O)(=O)c1ccc(C)cc1 | 111%
15 | CN1CCN(Cc2ccc(NC(=O)c3cncc(C#Cc4cncc5nccnc45)c3)cc2C(F)(F)F)CC1 | 31.7%
16 | Nc1nc(-c2ccc(F)cc2)cc(-c2cnn(-c3ccccc3)n2)n1 | 111%
17 | CC(=O)C1=C(O)C=C2Oc3c(C(=O)/C=C/c4ccccc4)c(O)c(C)c(O)c3[C@]2(C)C1=O | 23.4%
18 | COc1ccc(C/C(C)=C(\c2ccc(OCCN3CCCCCC3)cc2)c2ccc(OC(=O)C3CCCCC3)cc2)cc1 | 57.1%
19 | O=[N+]([O-])c1cccc(-c2nc3sccn3c2-c2ccnc(NCCCNS(=O)(=O)c3ccc(Br)cc3)n2)c1 | 53%
20 | CCOC(=O)/C=C/C(=O)[C@H](CC(C)C)NC(=O)[C@H](Cc1ccccc1)NC(=O)OCc1ccccc1 | 57.2%

Row | SMILES | growth
21 | Cc1cc2cc3cc(C)c(N(C)C)cc3nc2cc1N(C)C | 15.3%
22 | C=C1CCC2C3(C)COC(C)(C)OC3CCC2(C)C1C/C=C1/C(=O)OCC1OC(C)=O (stereo not drawn) | 33%
23 | C=C1CC2(OC1=O)C(=O)N(CCCCCCCCCCCCN1C(=O)C3(CC(=C)C(=O)O3)c3ccccc31)c1ccccc12 (stereo not drawn) | 53.1%
24 | O=C1c2cccnc2C(=O)c2c1c(C(=O)OCCN1CCCCC1)c1ccccn21 | -68.8% (active)
25 | COc1ccccc1N1CCN(CCn2c(=O)c3c(c4ccccc4n3C)n(C)c2=O)CC1 | 81.8%
26 | C/C(=C(/c1ccc(O)cc1)c1ccc(OCCN(C)C)cc1)c1ccccc1 | 84%
27 | CCOC(=O)c1c2c(n3ccc(NC(=O)CCN4CCOCC4)cc13)C(=O)c1ncccc1C2=O | 24.2%
28 | Cc1cc(=O)oc2cc(Oc3nc(-c4cccs4)cn4c(-c5cccs5)cnc34)ccc12 | 73.8%
29 | CC(C)[C@@H]1CC[C@]2(C(=O)NCCCCN=C(N)N)CC[C@]3(C)[C@H](CC[C@@H]4[C@@]5(C)CCC(=O)C(C)(C)[C@@H]5CC[C@]43C)[C@@H]12 | 60.7%
30 | Oc1cc(O)c2c(=S)cc(-c3ccc(Cl)cc3)oc2c1 | 25.5%
31 | COc1ccc(-c2cn3c(-c4ccc(OC)cc4)cnc3c(Oc3ccc4c(C)cc(=O)oc4c3)n2)cc1 | 24.5%
32 | CN1CCN(Cc2ccc(NC(=O)c3[nH]ncc3Nc3ccnc4ccsc34)cc2)CC1 | 21.3%
33 | Nc1nc2ccc(-c3nc4ccc5[nH]ncc5c4c4c3CCC4)cc2s1 | 28.4%
34 | Oc1ccc2c(=S)cc(-c3ccc(Br)cc3)oc2c1O | -4.08% (active)
35 | Clc1cccc(Nc2nc(Nc3cnc4ccccc4c3)c3[nH]cnc3n2)c1 | 61.2%
36 | COc1ccc(-c2cc(NC(=O)Nc3ccc(O)cc3)no2)cc1 | 74.8%
37 | CC(=O)CC(C)(C)c1ccc(Cl)cc1 | 97.7%
38 | O=C1C2CC=CCC2C(=O)N1CNc1ccc(Cl)cc1 (stereo not drawn) | 90.8%
39 | CN1CCN(Cc2ccc(NC(=O)c3[nH]ncc3Nc3ncnc4c3CCC4)cc2)CC1 | 6.07% (active)

The compounds below were run on UO-31 renal in the same assay as above. Details: 10 µM unless noted.

Row | SMILES | growth
40 | CN(C)c1ccc(C2Nc3ccccc3-n3cccc32)cc1 (stereo not drawn) | 64.2%
41 | Nc1nc2c(c3ncccc13)C(c1cccc(Br)c1)Cc1ncccc1-2 (stereo not drawn) | 33.8%
42 | O=[N+]([O-])c1cccc(-c2nc3sccn3c2-c2ccnc(NCCCNS(=O)(=O)c3ccc(F)cc3)n2)c1 | -26.8% (active)
43 | COc1ccc(-n2c(C)nc3c(c(C)nn3-c3ccccc3)c2=O)cc1 | 44.3%
44 | COc1ccc(-n2cc(-c3ccccc3)c3c(SCC(=O)N/N=C/c4ccc([N+](=O)[O-])cc4)ncnc32)cc1 | 79.4%
45 | Nc1c(C(=O)Nc2ccccc2)sc2nc3c(cc12)CN(CCc1ccccc1)CC3 | 80.3%
46 | CCOC(=O)c1c2ncccc2n2c(=O)n(-c3ccc(Cl)cc3)nnc12 | 61%
47 | CCN(CC)CCCC(C)Nc1ccnc2c(OC)cccc12 (stereo not drawn) | 87.4%
48 | OC(c1cccc(C(F)(F)F)c1)c1cnccc1NC1CCCCCC1 (stereo not drawn) | 28.7%
49 | NC(=S)N/N=C/c1cc(-c2cccc(N)c2)ccn1 | 12.4%
50 | COc1ccc(CCN2CCCn3c2nc2ccccc2c3=O)cc1 | 41.1%
51 | O=C(/C=C\c1cccc([N+](=O)[O-])c1)c1ccccc1 | -64.5% (active)
52 | CCOC(=O)C(Cc1cc(I)c(O)c(I)c1)NC(=O)c1ccccc1 (stereo not drawn) | 92.2%
53 | COc1cc(C#N)cc(OC)c1OCCN(CCOc1c(OC)cc(C#N)cc1OC)S(=O)(=O)c1ccc(C)cc1 | 45.5%
54 | CN1CCN(Cc2ccc(NC(=O)c3cncc(C#Cc4cncc5nccnc45)c3)cc2C(F)(F)F)CC1 | 20.4%
55 | Nc1nc(-c2ccc(F)cc2)cc(-c2cnn(-c3ccccc3)n2)n1 | 86.8%
56 | CC(=O)C1=C(O)C=C2Oc3c(C(=O)/C=C/c4ccccc4)c(O)c(C)c(O)c3[C@]2(C)C1=O | 30.7%
57 | COc1ccc(C/C(C)=C(\c2ccc(OCCN3CCCCCC3)cc2)c2ccc(OC(=O)C3CCCCC3)cc2)cc1 | 38.6%
58 | O=[N+]([O-])c1cccc(-c2nc3sccn3c2-c2ccnc(NCCCNS(=O)(=O)c3ccc(Br)cc3)n2)c1 | 22.7%
59 | CCOC(=O)/C=C/C(=O)[C@H](CC(C)C)NC(=O)[C@H](Cc1ccccc1)NC(=O)OCc1ccccc1 | 44.7%

Row | SMILES | growth
60 | Cc1cc2cc3cc(C)c(N(C)C)cc3nc2cc1N(C)C | 59.1%
61 | C=C1CCC2C3(C)COC(C)(C)OC3CCC2(C)C1C/C=C1/C(=O)OCC1OC(C)=O (stereo not drawn) | 64.6%
62 | C=C1CC2(OC1=O)C(=O)N(CCCCCCCCCCCCN1C(=O)C3(CC(=C)C(=O)O3)c3ccccc31)c1ccccc12 (stereo not drawn) | 76.6%
63 | O=C1c2cccnc2C(=O)c2c1c(C(=O)OCCN1CCCCC1)c1ccccn21 | -12.7% (active)
64 | COc1ccccc1N1CCN(CCn2c(=O)c3c(c4ccccc4n3C)n(C)c2=O)CC1 | 77.6%
65 | C/C(=C(/c1ccc(O)cc1)c1ccc(OCCN(C)C)cc1)c1ccccc1 | 65%
66 | CCOC(=O)c1c2c(n3ccc(NC(=O)CCN4CCOCC4)cc13)C(=O)c1ncccc1C2=O | 36%
67 | Cc1cc(=O)oc2cc(Oc3nc(-c4cccs4)cn4c(-c5cccs5)cnc34)ccc12 | 60.3%
68 | CC(C)[C@@H]1CC[C@]2(C(=O)NCCCCN=C(N)N)CC[C@]3(C)[C@H](CC[C@@H]4[C@@]5(C)CCC(=O)C(C)(C)[C@@H]5CC[C@]43C)[C@@H]12 | 82.6%
69 | Oc1cc(O)c2c(=S)cc(-c3ccc(Cl)cc3)oc2c1 | 18%
70 | COc1ccc(-c2cn3c(-c4ccc(OC)cc4)cnc3c(Oc3ccc4c(C)cc(=O)oc4c3)n2)cc1 | 75%
71 | CN1CCN(Cc2ccc(NC(=O)c3[nH]ncc3Nc3ccnc4ccsc34)cc2)CC1 | 44.5%
72 | Nc1nc2ccc(-c3nc4ccc5[nH]ncc5c4c4c3CCC4)cc2s1 | 14.7%
73 | Oc1ccc2c(=S)cc(-c3ccc(Br)cc3)oc2c1O | 17.4%
74 | Clc1cccc(Nc2nc(Nc3cnc4ccccc4c3)c3[nH]cnc3n2)c1 | 60.7%
75 | COc1ccc(-c2cc(NC(=O)Nc3ccc(O)cc3)no2)cc1 | 41.9%
76 | CC(=O)CC(C)(C)c1ccc(Cl)cc1 | 85.5%
77 | O=C1C2CC=CCC2C(=O)N1CNc1ccc(Cl)cc1 (stereo not drawn) | 47%
78 | CN1CCN(Cc2ccc(NC(=O)c3[nH]ncc3Nc3ncnc4c3CCC4)cc2)CC1 | 6.53% (active)

Reference: PubChem BioAssay (NCI)
